This note sets out measurements from the antibiotic and cytotoxicity screens of Wong et al. (2023).

Structures are written as SMILES. The whole screen tested about 39,000 compounds, of which about 3,300 (8.5%) were called active. The entries come from a sample that favours actives as a whole.

The assay deals with HepG2. The assay can be described thus: cytotoxicity call (relative viability < 0.9). Conditions: 10 µM.
As to `C[C@H]1CN([C@@H](C)CO)C(=O)c2cc(NS(=O)(=O)c3ccccc3)ccc2O[C@H]1CN(C)Cc1ccc(Cl)c(Cl)c1`, the cytotoxicity call was “inactive”. On to `C[C@@H]1CN([C@@H](C)CO)C(=O)c2cccc(NC(=O)c3cnccn3)c2O[C@H]1CN(C)CC1CCCCC1`, for which the cytotoxicity call is “inactive”. With `Cc1ccc(S(=O)(=O)N(C)C[C@@H]2OCCCC[C@@H](C)Oc3ccc(NC(=O)Nc4ccccc4)cc3C(=O)N([C@H](C)CO)C[C@H]2C)cc1` the entry was “inactive”; with `C[C@@H]1CN([C@@H](C)CO)C(=O)c2cccc(NC(=O)CCCCCC(=O)Nc3ccccc3N)c2O[C@@H]1CN(C)Cc1ccc(-c2ccccc2)cc1`, “inactive”; with `Cc1noc(C)c1S(=O)(=O)Nc1ccc2c(c1)C(=O)N([C@H](C)CO)C[C@H](C)[C@@H](CN(C)S(=O)(=O)c1c(C)noc1C)O2`, “inactive”. As to `C=CCNC(=O)[C@@H]1[C@H]2C(=O)O[C@H](c3ccccc3)[C@H](c3ccccc3)N2[C@H](c2ccccc2OCCO)[C@@]12C(=O)Nc1ccc(C#CC3=CCCCC3)cc12`, the cytotoxicity call was “inactive”. With `Cc1noc(C)c1NC(=O)Nc1ccc2c(c1)C(=O)N([C@@H](C)CO)C[C@H](C)[C@H](CN(C)Cc1ccc(C(F)(F)F)cc1)OCCCC[C@@H](C)O2` the entry was “inactive”; with `CC(C)CC(=O)N[C@H](C(=O)N[C@H](C(=O)N[C@@H](CC(C)C)[C@@H](O)CC(=O)N[C@@H](C)C(=O)N[C@@H](CC(C)C)[C@@H](O)CC(=O)O)C(C)C)C(C)C`, “inactive”. Consider `Cc1noc(C)c1NC(=O)Nc1ccc2c(c1)CC(=O)N([C@@H](C)CO)C[C@@H](C)[C@H](CN(C)C(=O)NC(C)C)O2`, for which the cytotoxicity call was “inactive”. Regarding `C[C@H](CO)N1C[C@H](C)[C@H](CN(C)C(=O)NC2CCCCC2)OCc2ccccc2-c2c(n(C)c3ccccc23)C1=O`, the cytotoxicity call is “active”. In the case of `COc1cc(N2CCC(O)CC2)ccc1Nc1cc(Nc2ccccc2S(=O)(=O)C(C)C)c2cc[nH]c2n1`, the cytotoxicity call was “inactive”. Consider `Cc1noc(C)c1S(=O)(=O)N(C)C[C@H]1OCCCC[C@@H](C)Oc2ccc(NC(=O)Nc3ccc(F)cc3)cc2C(=O)N([C@@H](C)CO)C[C@H]1C`, for which the cytotoxicity call is “inactive”. As for `NC[C@@](O)(c1ccc(Cl)cc1)c1ccc(-c2cn[nH]c2)cc1`, the entry is “active”. In the case of `O=C(CN1CCOCC1)N[C@H]1CC[C@H](CCNC(=O)C2CCC2)O[C@H]1CO`, the cytotoxicity call was “inactive”. As for `C[C@H](CO)N1C[C@H](C)[C@@H](CN(C)S(=O)(=O)c2ccccc2F)Oc2ncc(Br)cc2C1=O`, the cytotoxicity call was “inactive”.

Consider `Cc1ccc(S(=O)(=O)N(C)C[C@@H]2OCCCC[C@H](C)Oc3ccc(NS(=O)(=O)c4ccc(F)cc4)cc3C(=O)N([C@@H](C)CO)C[C@@H]2C)cc1`, for which the cytotoxicity call was “active”. As for `C[C@H](CO)N1C[C@H](C)[C@@H](CN(C)C(=O)Nc2ccccc2)Oc2ccc(NC(=O)CCCCCC(=O)Nc3ccccc3N)cc2CC1=O`, the entry is “inactive”.

Consider `C[C@@H]1CN([C@@H](C)CO)S(=O)(=O)c2ccc(Br)cc2O[C@H]1CN(C)C(=O)C1CCCCC1`, for which the cytotoxicity call was “inactive”. With `O=C(/C=C/c1ccc(O)c(O)c1)O[C@H]1[C@H](O)[C@@H](O)[C@H](OCCc2ccc(O)c(O)c2)O[C@@H]1CO` the entry was “inactive”; with `C[C@@H]1CN([C@@H](C)CO)C(=O)Cc2cc(NC(=O)Nc3ccc(F)cc3)ccc2O[C@H]1CN(C)Cc1ccc(Cl)c(Cl)c1`, “active”; with `C[C@H](CO)N1C[C@H](C)[C@H](CN(C)Cc2ccc(C(=O)Nc3ccccc3N)cc2)Oc2c(NS(=O)(=O)c3ccc(Cl)cc3)cccc2C1=O`, “active”.

Turning to `C=CC[C@@H](CC(=O)N[C@@H](CO)Cc1ccccc1)C(=O)NC[C@@H](OC(=O)[C@@H](CC=C)Cc1ccc(F)cc1)c1ccccc1`, the cytotoxicity call was “inactive”. As for `C[C@H](CO)N1C[C@H](C)[C@@H](CN(C)Cc2ccc(C(F)(F)F)cc2)OCCCC[C@H](C)Oc2ccc(NC(=O)Nc3ccc(C(F)(F)F)cc3)cc2C1=O`, the entry is “inactive”; as for `C[C@@H]1CN([C@H](C)CO)C(=O)c2c(c3ccccc3n2C)-c2ccccc2CO[C@H]1CN(C)Cc1cccc(O)c1`, “inactive”. With `Cn1cnc(S(=O)(=O)N[C@@H]2CC[C@H](CC(=O)Nc3ccccc3)O[C@H]2CO)c1` the entry was “inactive”. As for `NCCCC[C@H](NC(=O)[C@@H]1CCCN1C(=O)[C@@H]1CSSC[C@H](N)C(=O)N[C@@H](Cc2ccc(O)cc2)C(=O)N[C@@H](Cc2ccccc2)C(=O)N[C@@H](CCC(N)=O)C(=O)N[C@@H](CC(N)=O)C(=O)N1)C(=O)NCC(N)=O`, the entry is “inactive”; as for `COc1ccc(S(=O)(=O)Nc2cccc3c2O[C@@H](CN(C)Cc2ccc(Cl)c(Cl)c2)[C@H](C)CN([C@@H](C)CO)C3=O)cc1`, “inactive”; as for `CCCN(C)C[C@H]1Oc2cc(C#Cc3ccccc3OC)ccc2S(=O)(=O)N([C@@H](C)CO)C[C@H]1C`, “inactive”. On to `Cc1noc(C)c1S(=O)(=O)N(C)C[C@H]1OCCCC[C@H](C)Oc2ccc(NC(=O)Nc3ccccc3)cc2C(=O)N([C@H](C)CO)C[C@H]1C`, for which the cytotoxicity call was “inactive”.

In the case of `C[C@H]1CN([C@@H](C)CO)C(=O)c2cc(NC(=O)CCN3CCOCC3)ccc2O[C@@H]1CN(C)CC1CCCCC1`, the cytotoxicity call is “inactive”.

Consider `CNC(=O)C(=O)NC[C@H]1CCCN1S(=O)(=O)c1cccs1`, for which the cytotoxicity call was “inactive”.

`Cc1cc(Cn2c(=O)n(Cc3cnc(C)s3)c(=O)c3cc(S(=O)(=O)NC4(C)CC4)ccc32)n(C)n1`: the cytotoxicity call was “inactive”. As for `COc1ccc(CNC(=O)N(C)C[C@@H]2OCc3ccccc3-c3c(n(C)c4ccccc34)C(=O)N([C@@H](C)CO)C[C@@H]2C)cc1`, the entry is “inactive”; as for `CC(C)C[C@@](O)(CC(=O)O)C(=O)O`, “inactive”; as for `C[C@H]1CCCCO[C@H](CN(C)CC2CCCCC2)[C@@H](C)CN([C@@H](C)CO)C(=O)c2cc(NC(=O)Nc3ccc4c(c3)OCO4)ccc2O1`, “active”. With `C[C@@H]1CN([C@H](C)CO)C(=O)Cc2cc(NC(=O)C3CC3)ccc2O[C@H]1CN(C)C(=O)Nc1ccc2c(c1)OCO2` the entry was “inactive”. As for `CCNC(=O)c1cc2c(c(-c3cccc(-c4cccc(F)c4)c3)n1)[C@@H](CCO)N([S@](=O)C(C)(C)C)C2`, the entry is “inactive”; as for `C[C@H]1CCCCO[C@H](CN(C)CC2CCCCC2)[C@@H](C)CN([C@@H](C)CO)C(=O)c2cc(NC(=O)Nc3cccc4ccccc34)ccc2O1`, “active”. Regarding `Cc1noc(C)c1NC(=O)N(C)C[C@@H]1OCCCC[C@H](C)Oc2ccc(NS(=O)(=O)c3cccs3)cc2C(=O)N([C@@H](C)CO)C[C@H]1C`, the cytotoxicity call is “inactive”. On to `CC(C)NC(=O)Nc1ccc2c(c1)C(=O)N([C@@H](C)CO)C[C@H](C)[C@@H](CN(C)Cc1ccc(C(=O)O)cc1)O2`, for which the cytotoxicity call is “inactive”. With `COc1ccc(NC(=O)N(C)C[C@H]2Oc3ccc(NC(=O)Nc4ccc(C(F)(F)F)cc4)cc3CC(=O)N([C@@H](C)CO)C[C@@H]2C)cc1` the entry was “inactive”; with `C[C@@H]1CN([C@H](C)CO)C(=O)CCCn2nncc2CO[C@H]1CN(C)S(=O)(=O)c1ccccc1C#N`, “inactive”; with `C[C@H]1CN([C@@H](C)CO)C(=O)Cc2cc(NC(=O)CCC(F)(F)F)ccc2O[C@@H]1CN(C)Cc1ccc(-c2ccccc2)cc1`, “active”.

As for `C[C@H](CO)N1C[C@H](C)[C@H](CN(C)Cc2ccc(-c3ccccc3)cc2)Oc2ccc(NC(=O)NC3CCCCC3)cc2C1=O`, the cytotoxicity call was “inactive”. With `C[C@@H]1CN([C@@H](C)CO)C(=O)Cc2cc(NC(=O)c3ccncc3)ccc2O[C@@H]1CN(C)S(=O)(=O)c1cn(C)cn1` the entry was “inactive”. As for `O=C(/C=c1/nc2c([nH]c1=O)=NON2)c1ccccc1`, the entry is “inactive”; as for `C[C@@H]1CCCCO[C@@H](CN(C)Cc2ccccc2)[C@H](C)CN([C@@H](C)CO)C(=O)c2cc(NS(=O)(=O)c3cccs3)ccc2O1`, “inactive”. As for `Cn1c(=O)c2c(nc(N(CCO)CCO)n2Cc2ccc(F)cc2)n(C)c1=O`, the entry is “inactive”; as for `COc1ccc([C@H]([C@H](Cc2ccccc2)OC(C)=O)N(C[C@H](/C=C/c2ccccc2)OC(C)=O)[C@@H](Cc2ccccc2)C(OC)OC)cc1`, “inactive”; as for `C[C@@H]1CN([C@H](C)CO)C(=O)c2cc(C#CC3CCCC3)cnc2O[C@@H]1CN(C)S(=O)(=O)c1cccc(F)c1`, “inactive”. With `COc1ccc(OCc2c(-c3ccccc3)nnn2CC(=O)NS(=O)(=O)c2cccc(C#N)c2)cc1`, the cytotoxicity call was “inactive”. As for `O=C(Nc1ccc(C(=O)Nc2ccc(C(=O)Nc3ccc(S(=O)(=O)O)c4cc(S(=O)(=O)O)cc(S(=O)(=O)O)c34)cc2)cc1)Nc1ccc(C(=O)Nc2ccc(C(=O)Nc3ccc(S(=O)(=O)O)c4cc(S(=O)(=O)O)cc(S(=O)(=O)O)c34)cc2)cc1`, the entry is “inactive”; as for `C[C@H]1CN([C@@H](C)CO)C(=O)c2cc(NC(=O)Nc3ccc(C(F)(F)F)cc3)ccc2O[C@@H]1CN(C)Cc1ccc2c(c1)OCO2`, “active”; as for `C[C@@H]1CCCCO[C@H](CN(C)S(=O)(=O)c2ccc(F)cc2)[C@H](C)CN([C@H](C)CO)C(=O)c2cc(NC(=O)NC3CCCCC3)ccc2O1`, “inactive”.

`CSCC[C@H](NC(=O)[C@H](Cc1ccc(OS(=O)(=O)O)cc1)NC(=O)[C@@H](N)CC(=O)O)C(=O)NCC(=O)N[C@@H](Cc1c[nH]c2ccccc12)C(=O)N[C@@H](CCSC)C(=O)N[C@@H](CC(=O)O)C(=O)N[C@@H](Cc1ccccc1)C(N)=O`: the cytotoxicity call was “active”.

Regarding `CO[C@H]1CN(C)C(=O)c2cc(NC(=O)Nc3cccc(Cl)c3)ccc2OC[C@H](C)N(C(=O)Nc2c(C)noc2C)C[C@@H]1C`, the cytotoxicity call was “inactive”. For the compound `COc1cccc(S(=O)(=O)N(C)C[C@@H]2Oc3cc(C4=CCCC4)ccc3S(=O)(=O)N([C@H](C)CO)C[C@@H]2C)c1`, the cytotoxicity call is “inactive”. As for `C[C@H](CO)N1C[C@H](C)[C@@H](CN(C)S(=O)(=O)c2ccc(Cl)cc2)Oc2ccc(NS(C)(=O)=O)cc2C1=O`, the entry is “inactive”. With `C[C@@H]1CN([C@@H](C)CO)C(=O)c2cccc(NC(=O)Nc3ccc(C(F)(F)F)cc3)c2O[C@@H]1CN(C)C(=O)Nc1ccc(C(F)(F)F)cc1` the entry was “active”; with `C[C@@H]1CCCCO[C@@H](CN(C)Cc2ccc(C(F)(F)F)cc2)[C@H](C)CN([C@H](C)CO)C(=O)c2cc(NS(=O)(=O)c3ccccc3)ccc2O1`, “inactive”.

As to `Nc1nc(Nc2ccccc2)nc2c1ncn2[C@@H]1O[C@H](CO)[C@@H](O)[C@H]1O`, the cytotoxicity call is “inactive”.

Take `COc1ccc(S(=O)(=O)Nc2ccc3c(c2)C(=O)N([C@H](C)CO)C[C@H](C)[C@@H](CN(C)C(=O)Nc2ccc4c(c2)OCO4)OCCCC[C@@H](C)O3)cc1`: the cytotoxicity call is “inactive”. As for `Cc1ccc(S(=O)(=O)N(C)C[C@H]2Oc3ccc(NS(=O)(=O)c4ccccc4)cc3CC(=O)N([C@H](C)CO)C[C@@H]2C)cc1`, the entry is “inactive”; as for `C[C@@H]1CCCCO[C@@H](CN(C)S(=O)(=O)c2cccs2)[C@@H](C)CN([C@@H](C)CO)C(=O)c2cc(NC(=O)c3ccccc3)ccc2O1`, “inactive”; as for `CON=C(C(=O)N[C@@H]1C(=O)N2C(C(=O)O)=C(CSc3nc(=O)c(O)nn3C)CS[C@H]12)c1csc(N)n1`, “inactive”. As for `O=C(C[C@@H]1CC[C@H]2[C@@H](COC[C@@H](O)CN2C(=O)c2ccccn2)O1)NC1CCC1`, the entry is “inactive”; as for `C[C@H]1CN([C@@H](C)CO)S(=O)(=O)c2ccc(C3=CCCCC3)cc2O[C@@H]1CN(C)S(=O)(=O)c1cn(C)cn1`, “inactive”; as for `C[C@H]1CN([C@@H](C)CO)C(=O)c2cc(NS(=O)(=O)c3ccc(F)cc3)ccc2O[C@@H]1CN(C)Cc1ccc(-c2ccccc2)cc1`, “active”. With `C[C@@H]1CCCCO[C@H](CN(C)C(=O)CCC(F)(F)F)[C@@H](C)CN([C@@H](C)CO)C(=O)c2cc(NC(=O)Cc3ccccc3)ccc2O1` the entry was “inactive”; with `COc1ccc(CN(C)C[C@H]2OCCCC[C@@H](C)Oc3ccc(NC(=O)Nc4ccc(C(F)(F)F)cc4)cc3C(=O)N([C@H](C)CO)C[C@H]2C)cc1`, “active”.

Take `COc1cccc(C#Cc2ccc3c(c2)O[C@@H](CN(C)C(C)=O)[C@@H](C)CN([C@@H](C)CO)S3(=O)=O)c1`: the cytotoxicity call was “active”.
